# Like-named read-outs stand apart in the source and are kept apart here.
# Assays:
# AAK1 = system: AAK1; parameters: species or system human, MV4-11 + K-562 + COLO205 + SK-N-BE2 + OVCAR-8; settings: read-out: apparent Kd, n = 1
# Q6ZSR9 = Q6ZSR9 (human, UniProt Q6ZSR9); parameters: species or system MV4-11 + K-562 + COLO205 + SK-N-BE2 + OVCAR-8; settings: read-out: apparent Kd, n = 1
# ABL1 = system: ABL1; parameters: species or system human, MV4-11 + K-562 + COLO205 + SK-N-BE2 + OVCAR-8; settings: read-out: apparent Kd, compound concentrations: 100 nM and 1000 nM (sheet 'Samples'), n = 1
# ABL2 = system: ABL2; parameters: species or system human, MV4-11 + K-562 + COLO205 + SK-N-BE2 + OVCAR-8; settings: read-out: apparent Kd, compound concentrations: 100 nM and 1000 nM (sheet 'Samples'), n = 1
# BCR = system: BCR; parameters: species or system human, MV4-11 + K-562 + COLO205 + SK-N-BE2 + OVCAR-8; settings: read-out: apparent Kd, compound concentrations: 100 nM and 1000 nM (sheet 'Samples'), n = 1
# CLK1 = system: CLK1; parameters: species or system human, MV4-11 + K-562 + COLO205 + SK-N-BE2 + OVCAR-8; settings: read-out: apparent Kd, compound concentrations: 100 nM and 1000 nM (sheet 'Samples'), n = 1
# CSNK2A2 = system: CSNK2A2; parameters: species or system human, MV4-11 + K-562 + COLO205 + SK-N-BE2 + OVCAR-8; settings: read-out: apparent Kd, compound concentrations: 100 nM and 1000 nM (sheet 'Samples'), n = 1
# FRK = system: FRK; parameters: species or system human, MV4-11 + K-562 + COLO205 + SK-N-BE2 + OVCAR-8; settings: read-out: apparent Kd, compound concentrations: 100 nM and 1000 nM (sheet 'Samples'), n = 1
# GAK = system: GAK; parameters: species or system human, MV4-11 + K-562 + COLO205 + SK-N-BE2 + OVCAR-8; settings: read-out: apparent Kd, compound concentrations: 100 nM and 1000 nM (sheet 'Samples'), n = 1
# RIPK2 = system: RIPK2; parameters: species or system human, MV4-11 + K-562 + COLO205 + SK-N-BE2 + OVCAR-8; settings: read-out: apparent Kd, compound concentrations: 100 nM and 1000 nM (sheet 'Samples'), n = 1
# RIPK3 = system: RIPK3; parameters: species or system human, MV4-11 + K-562 + COLO205 + SK-N-BE2 + OVCAR-8; settings: read-out: apparent Kd, compound concentrations: 100 nM and 1000 nM (sheet 'Samples'), n = 1
# EGFR = system: EGFR; parameters: species or system human, MV4-11 + K-562 + COLO205 + SK-N-BE2 + OVCAR-8; settings: read-out: apparent Kd; compound concentrations: 100 nM and 1000 nM (sheet 'Samples'), CATDS: 4.6980711652152798E-2; n = 1
# FYN = system: FYN; parameters: species or system human, MV4-11 + K-562 + COLO205 + SK-N-BE2 + OVCAR-8; settings: read-out: apparent Kd; compound concentrations: 100 nM and 1000 nM (sheet 'Samples'), CATDS: 2.0819366263931199E-2; n = 1
# HCK = system: HCK; parameters: species or system human, MV4-11 + K-562 + COLO205 + SK-N-BE2 + OVCAR-8; settings: read-out: apparent Kd; compound concentrations: 100 nM and 1000 nM (sheet 'Samples'), CATDS: 2.0776424104180801E-2; n = 1
# PTK6 = system: PTK6; parameters: species or system human, MV4-11 + K-562 + COLO205 + SK-N-BE2 + OVCAR-8; settings: read-out: apparent Kd; compound concentrations: 100 nM and 1000 nM (sheet 'Samples'), CATDS: 1.98277031575195E-2; n = 1
# RET = system: RET; parameters: species or system human, MV4-11 + K-562 + COLO205 + SK-N-BE2 + OVCAR-8; settings: read-out: apparent Kd; compound concentrations: 100 nM and 1000 nM (sheet 'Samples'), CATDS: 7.2637191041935695E-2; n = 1
# [1] = compound concentrations:100 nM and 1000 nM (sheet 'Samples')
# Chain of Q6ZSR9 (Q6ZSR9 whole entry, looked up): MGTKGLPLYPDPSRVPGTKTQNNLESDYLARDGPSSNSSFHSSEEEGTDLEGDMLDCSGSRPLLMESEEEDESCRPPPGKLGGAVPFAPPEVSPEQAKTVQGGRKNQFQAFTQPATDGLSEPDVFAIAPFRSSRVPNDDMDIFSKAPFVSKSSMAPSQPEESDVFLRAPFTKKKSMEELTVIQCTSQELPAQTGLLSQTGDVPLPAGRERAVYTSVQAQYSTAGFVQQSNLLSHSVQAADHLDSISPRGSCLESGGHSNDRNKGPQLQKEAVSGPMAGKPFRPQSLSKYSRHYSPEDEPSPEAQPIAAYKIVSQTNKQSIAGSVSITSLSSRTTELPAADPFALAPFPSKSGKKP
smiles,measurement,setting,value
CC(C)c1cc(-c2ccc3c(N)n[nH]c3c2)nc(N)n1 [GSK2250882A],potency estimated from few doses,AAK1; [1],838 nM
same,potency estimated from few doses,Q6ZSR9; [1],1370 nM
NC(=O)c1cccc(Nc2nccc(Nc3cccc4[nH]ncc34)n2)c1 [GW782612X],potency estimated from few doses,ABL1; CATDS: 3.3551530123454902E-2,1900 nM
same,potency estimated from few doses,ABL2; CATDS: 4.6849720703519497E-2,629 nM
same,potency estimated from few doses,BCR; CATDS: 5.7731069178064698E-2,381 nM
same,potency estimated from few doses,CLK1; CATDS: 3.6631639688053302E-2,1340 nM
same,potency estimated from few doses,CSNK2A2; CATDS: 3.4795292983427199E-2,1630 nM
same,potency estimated from few doses,FRK; CATDS: 5.5821190853221701E-2,411 nM
same,potency estimated from few doses,GAK; CATDS: 4.0699733875589103E-2,937 nM
same,potency estimated from few doses,RIPK2; CATDS: 7.1079405795032996E-2,247 nM
O=C1N=C(NCC(CO)c2ccccc2)S/C1=C\c1ccc2ncccc2c1 (centres unmarked) [RO4582641-000],potency estimated from few doses,"AAK1; compound concentrations: 100 nM and 1000 nM (sheet 'Samples'), CATDS: 0.17753366584660099",89.4 nM
same,potency estimated from few doses,CLK1; CATDS: 0.190725453373879,79.6 nM
same,potency estimated from few doses,CSNK2A2; CATDS: 0.126393310474474,167 nM
same,potency estimated from few doses,"Q6ZSR9; compound concentrations: 100 nM and 1000 nM (sheet 'Samples'), CATDS: 0.16856489309537501",97.6 nM
same,potency estimated from few doses,RIPK2; CATDS: 7.9715899202970897E-2,565 nM
COc1ccccc1CCNC1=NC(=O)/C(=C/c2ccc3ncccc3c2)S1 [RO4503316-000],potency estimated from few doses,"AAK1; compound concentrations: 100 nM and 1000 nM (sheet 'Samples'), CATDS: 8.9875957971869994E-2",1540 nM
same,potency estimated from few doses,CLK1; CATDS: 0.207972147405552,120 nM
same,potency estimated from few doses,CSNK2A2; CATDS: 0.17333569062509099,171 nM
same,potency estimated from few doses,"Q6ZSR9; compound concentrations: 100 nM and 1000 nM (sheet 'Samples'), CATDS: 9.2411068480935804E-2",1310 nM
O=C1N=C(NCc2ccccc2Cl)S/C1=C\c1ccc2ncccc2c1 [RO4506917-000],potency estimated from few doses,"AAK1; compound concentrations: 100 nM and 1000 nM (sheet 'Samples'), CATDS: 0.11408276718016799",696 nM
same,potency estimated from few doses,CLK1; CATDS: 0.13615422717459799,443 nM
same,potency estimated from few doses,CSNK2A2; CATDS: 0.17001055355195799,281 nM
same,potency estimated from few doses,"Q6ZSR9; compound concentrations: 100 nM and 1000 nM (sheet 'Samples'), CATDS: 9.7347252089560202E-2",1190 nM
COc1cc(Nc2ccnc3cc(-c4ccncc4)ccc23)cc(OC)c1OC.Cl [GW494610A],potency estimated from few doses,ABL1; CATDS: 2.4379025884203698E-2,1070 nM
same,potency estimated from few doses,ABL2; CATDS: 2.97420098626874E-2,523 nM
same,potency estimated from few doses,BCR; CATDS: 4.8840213207685099E-2,133 nM
same,potency estimated from few doses,GAK; CATDS: 0.18484170134518799,10.7 nM
same,potency estimated from few doses,RIPK2; CATDS: 0.24490143470797801,7.12 nM
same,potency estimated from few doses,RIPK3; CATDS: 2.5857205413597002E-2,848 nM
O=C1N=C(NCCc2cccc(Cl)c2)S/C1=C\c1ccc2ncccc2c1 [RO4509201-000],potency estimated from few doses,"AAK1; compound concentrations: 100 nM and 1000 nM (sheet 'Samples'), CATDS: 5.6248629663802403E-2",1640 nM
same,potency estimated from few doses,CLK1; CATDS: 0.11223755313714801,275 nM
same,potency estimated from few doses,CSNK2A2; CATDS: 0.201313292648233,103 nM
COc1ccc(CNC(=O)NC2CCN(c3ccnc(Nc4cc(OC)c(OC)c(OC)c4)n3)C2)cc1 (centres unmarked) [GSK1379748A],potency estimated from few doses,"AAK1; compound concentrations: 100 nM and 1000 nM (sheet 'Samples'), CATDS: 0.347671640618193",1680 nM
same,potency estimated from few doses,"Q6ZSR9; compound concentrations: 100 nM and 1000 nM (sheet 'Samples'), CATDS: 0.34499454920455003",1710 nM
O=C1N=C(NCCc2ccccc2F)S/C1=C\c1ccc2ncccc2c1 [RO4498483-000],potency estimated from few doses,"AAK1; compound concentrations: 100 nM and 1000 nM (sheet 'Samples'), CATDS: 8.5407630700809506E-2",957 nM
same,potency estimated from few doses,CLK1; CATDS: 0.138137656029612,347 nM
same,potency estimated from few doses,CSNK2A2; CATDS: 0.14884656797599799,306 nM
same,potency estimated from few doses,"Q6ZSR9; compound concentrations: 100 nM and 1000 nM (sheet 'Samples'), CATDS: 8.1205084555915505E-2",1100 nM
CS(=O)(=O)CCNCc1ccc(-c2ccc3ncnc(Nc4ccc(OCc5cccc(F)c5)c(C(F)(F)F)c4)c3c2)o1 [GW576484X],potency estimated from few doses,EGFR,2290 nM
Nc1nc(-c2ccc3c(N)n[nH]c3c2)cc(N2CCCCC2)n1 [GSK2228768A],potency estimated from few doses,AAK1; [1],749 nM
Cl.Oc1cccc(Nc2ccnc3cc(-c4ccncc4)ccc23)c1 [GW494601A],potency estimated from few doses,ABL1; CATDS: 3.6017646503182399E-2,127 nM
same,potency estimated from few doses,ABL2; CATDS: 5.7742248446513503E-2,32.5 nM
same,potency estimated from few doses,BCR; CATDS: 9.7304657047822804E-2,10.5 nM
same,potency estimated from few doses,FRK; CATDS: 2.21362656072501E-2,843 nM
same,potency estimated from few doses,FYN,1150 nM
same,potency estimated from few doses,GAK; CATDS: 8.36996948680125E-2,14.1 nM
same,potency estimated from few doses,HCK,1170 nM
same,potency estimated from few doses,PTK6,1530 nM
same,potency estimated from few doses,RET,19 nM
same,potency estimated from few doses,RIPK2; CATDS: 0.103970438166355,9.31 nM
same,potency estimated from few doses,RIPK3; CATDS: 6.8751849319998101E-2,21.5 nM
Cc1nn(C)c2cc(N(C)c3ccnc(Nc4cccc(S(N)(=O)=O)c4)n3)ccc12.Cl [GW770220A],potency estimated from few doses,"AAK1; compound concentrations: 100 nM and 1000 nM (sheet 'Samples'), CATDS: 0.34831040930344798",632 nM
same,potency estimated from few doses,"Q6ZSR9; compound concentrations: 100 nM and 1000 nM (sheet 'Samples'), CATDS: 0.39212964610314199",507 nM

# Source: PMC11062922 (Nature Chemical Biology, 2023)
